Assay results as given in PubChem BioAssay (Tox21).
Values joined by “and” are separate entries in the source; they are usually repeats but may differ in a detail not shown here. Identical values can stand only once. Inconclusive results are not listed. Where a call stands in place of a potency, no number is given. A structure can be active in one record and inactive in another. Active and inactive are the calls of the source. The call rests on the fitted dose curve; in most records, active means well fitted inhibition curve with a large enough effect in the repeat runs; inconclusive means weak or mixed curves; inactive means flat fitted curve, though single readings scatter.

biological target: Luciferin 4-monooxygenase (Photinus pyralis) (UniProt P08659); test: qHTS assay to identify small molecule inhibitors of firefly luciferase (AID 1224835); further: nearly all actives have a fitted effect of over 25% in size; settings: purified P. pyralis luciferase, luminescence inhibition; series mostly up to 115 µM
Sequence (P08659 whole entry, looked up): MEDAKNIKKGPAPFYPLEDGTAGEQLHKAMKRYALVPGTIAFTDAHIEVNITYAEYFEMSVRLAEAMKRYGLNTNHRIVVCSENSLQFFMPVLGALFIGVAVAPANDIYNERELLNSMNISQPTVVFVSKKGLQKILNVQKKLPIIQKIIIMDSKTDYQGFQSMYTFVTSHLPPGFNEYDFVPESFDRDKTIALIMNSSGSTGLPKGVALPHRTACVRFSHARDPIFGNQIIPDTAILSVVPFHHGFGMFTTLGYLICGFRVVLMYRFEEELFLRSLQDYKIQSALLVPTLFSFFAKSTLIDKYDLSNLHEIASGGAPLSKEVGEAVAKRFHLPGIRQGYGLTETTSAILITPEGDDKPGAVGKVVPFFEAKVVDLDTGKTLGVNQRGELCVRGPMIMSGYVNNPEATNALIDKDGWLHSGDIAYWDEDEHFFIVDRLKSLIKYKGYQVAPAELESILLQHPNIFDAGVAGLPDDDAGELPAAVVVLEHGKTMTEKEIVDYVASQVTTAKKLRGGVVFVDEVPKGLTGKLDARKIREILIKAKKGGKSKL
Description: U.S. Tox21 Program National Center for Advancing Translational Sciences [NCATS] NIH Chemical Genomics Center [NCGC] U.S. Environmental Protection Agency [EPA] National Institutes of Environmental Health Sciences [NIEHS] National Toxicology Program [NTP] U.S. Food and Drug Administration [FDA] Tox21 Assay Overview: Firefly (Photinus pyralis) luciferase is one of the most commonly used transcriptional reporters. Firefly luciferase reporter-gene assays are generally considered one of the most sensitive assay types (Wood, 1995; Wood, 1998). However, it was initially observed, in 1991, by Thompson et al., that compounds that resemble the substrates of firefly luciferase (FLuc) can act as competitive inhibitors of the enzyme, and that these compounds, upon interaction with luciferase in the cell, can actually stabilize the protein and increase its half-life. Previous profiling work by other groups to determine the prevalence of compounds that affect FLuc enzymatic activity (PubChem AID 411) identified that ~3% of the MLSMR library (then at ~72K) inhibited FLuc. […] Thus the Tox21 10K library is profiled for activity against FLuc using a biochemical assay of purified FLuc and KM concentrations of FLuc substrates (D-luciferin and ATP).
These assay plates were then treated with 23nL of compound or DMSO using a Kalypsys pin tool, which allows for delivery of a 6-point interplate titration of each compound to the assay plate (quantitative HTS.) 1 uL of firefly luciferase mix (containing 50 mM Tris acetate, pH 7.6, 0.04 uM P. pyralis luciferase, 0.01% Tween, 0.05% BSA and dH2O) was then delivered by FRD to each well. Luciferase activity was then measured using a ViewLux CCD imager.

Compound | Potency
C=C(C)C(=O)OCCCCCCCCCCCC | inactive
CCCCCCCCCCC=CC1CC(=O)OC1=O (stereo not given) | 63.6 µM (active) and 71 µM (active)
COCC(=O)O | inactive
OCC1CCCO1 (stereo not given) | inactive
CCCCOCCOCCOC(=O)CCCCC(=O)OCCOCCOCCCC | inactive
CC1=CC[C@H]2C[C@@H]1C2(C)C | inactive
COCC(C)O (stereo not given) | inactive
CCCCC(CC)COC(=O)CCCCCCCC(=O)OCC(CC)CCCC (stereo not given) | inactive
O=S(=O)(O)CCS | inactive
CCC(=O)O | inactive
CCCCCC/C=C/CCCCCCCC(=O)O | inactive and 71 µM (active)
CC(C)(C)C(=O)C1C(=O)c2ccccc2C1=O | 31.4 µM (active)
O=C1CCCCC1 | inactive
CS(=O)(=O)c1ccc([C@@H](O)[C@@H](CO)NC(=O)C(Cl)Cl)cc1 | inactive
C=C1C2CCC(C2)C1(C)C (stereo not given) | inactive
c1ccc2[nH]cnc2c1 | inactive
NS(=O)(=O)c1cc2c(cc1Cl)NC=NS2(=O)=O | inactive
Cc1ccc(C(=O)O)o1 | inactive
CC(=O)CCc1ccccc1 | inactive
CN(C)c1ccc(C(=N)c2ccc(N(C)C)cc2)cc1 | 55.7 µM (active) and inactive

Compound | Potency
O=[N+]([O-])c1cc(N(CCO)CCO)ccc1NCCO | 28.2 µM (active) and 39.9 µM (active)
CCC(C)C=O (stereo not given) | inactive
COC(=O)c1ccccc1O | 63.5 µM (active) and inactive
CC[Si](OC(C)=O)(OC(C)=O)OC(C)=O | inactive
NCc1cccc(CN)c1 | inactive
O=c1c(-c2ccc(O)cc2)coc2cc(O)ccc12 | 24.9 µM (active) and 12.6 µM (active)
CN(C)c1cccc(O)c1 | 31.7 µM (active)
CCCCOCCO | inactive
CCOC(=O)/C=C\C(=O)OCC | inactive
CCCCCCOC(C)=O | inactive
Cc1cc(O)c2c(c1)C(=O)c1cc(O)cc(O)c1C2=O | 34.8 µM (active) and 31.7 µM (active)
Clc1cc(Cl)c(Cl)cc1Cl | inactive
C=C(C)C(=O)OCCCCCC | inactive
Oc1c(Cl)cc(Cl)c(Cl)c1Cl | inactive
Nc1cc(-c2ccncc2)c[nH]c1=O | inactive
OC[C@@H](O)[C@@H](O)[C@H](O)[C@@H](O)CO | inactive
O=C(Oc1ccccc1)c1ccc(O)cc1 | 35.8 µM (active) and 35.6 µM (active)
CC(=O)[C@@]1(O)CC[C@H]2[C@@H]3CCC4=CC(=O)CC[C@]4(C)[C@H]3CC[C@@]21C | inactive
OCC#CCO | inactive
CCCCC(CC)COC(C)=O (stereo not given) | inactive
